Results: PubChem BioAssay (EPA / NIEHS)
Records with an inconclusive call do not appear. Active and inactive are the calls of the source. The calls were made as follows, unless noted: active = hit-call score of the fitted dose curve at least 0.9, where 1 is the maximum; inactive = score below 0.9.

Experiments:
[1] = CCTE_Mundy_HCI_Cortical_Synap_Neur_Matur_NeuriteLength: CCTE's Synaptogenesis and Neurite Maturation Assay in rat cortical cells for Neurite Length, Mundy Lab (AID 2284214)
Method in brief: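 Neurite length quantified by automated high-content imaging of MAP2, synaptophysin and Hoechst staining. Rat cortical cells received chemical from DIV 7 to DIV 12 […], glial growth arrested by AraC at DIV 5; DMSO baseline.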

[2] = CCTE_Mundy_HCI_Cortical_Synap_Neur_Matur_SynapseCount: CCTE's Synaptogenesis and Neurite Maturation Assay in rat cortical cells for Synapse Count, Mundy Lab (AID 2284218)
Method in brief: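 High-content imaging of synaptophysin puncta per MAP2-positive neuron (Hoechst nuclei) in rat cortical cells exposed DIV 7–12 after glial arrest with AraC at DIV 5; decrease relative to DMSO scored.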

[3] = CCTE_Mundy_HCI_Cortical_Synap_Neur_Matur_NeuriteCount: CCTE's Synaptogenesis and Neurite Maturation Assay in rat cortical cells for Neurite Count, Mundy Lab (AID 2284222);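 also: exposure from day 7 to day 12 in vitro with readout at day 12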
Method in brief: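 Chemical exposure runs DIV 7–12 in rat cortical cultures, glia suppressed by AraC at DIV 5; measurement is at DIV 12. Imaging-derived neurite counts are fitted against DMSO baseline.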

[4] = CCTE_Mundy_HCI_Cortical_Synap_Neur_Matur_CellBodySpotCount: CCTE's Synaptogenesis and Neurite Maturation Assay in rat cortical cells for Cell Body Spot Count, Mundy Lab (AID 2284223)
Method in brief: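 Rat primary cortical cultures received AraC at DIV 5 to arrest glia, were dosed with chemical at DIV 7 with media change, and were fixed at DIV 12 (288.33 h). Synaptophysin puncta on MAP2-positive cell bodies per neuron were counted by high-content imaging versus DMSO.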

[5] = CCTE_Mundy_HCI_hNP1_Pro_ResponderAvgInten: CCTE's Proliferation Assay in human neuroprogenitor cells, Mundy Lab (AID 2284224; active = hit-call score of the fitted dose curve at least 0.9, where 1 is the maximum)
Method in brief: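 Proliferation was scored as BrdU labelling intensity in human neural progenitors derived from WA09 embryonic cells, measured 26.25 hours after chemical dosing. Activity was fitted relative to DMSO.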

[6] = UKN2_HCS_IMR90_cell_viability: Viability Assessment in the University of Konstanz (UKN) Leist Lab Neural Crest Cell Migration Assay in human induced IMR90 Pluripotent Stem Cells (UKN2) (AID 2284233);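 also: cells exposed to compound for 24 h after a 24 h migration phase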
Method in brief: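 After calcein-AM/Hoechst staining, viability is quantified by high-content fluorescence imaging, relative to DMSO, in iPSC (IMR90)-derived neural crest cells. Exposure lasts 24 h, starting after a 24 h migration period on PLO/laminin/fibronectin coating.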

[7] = CCTE_Mundy_HCI_Cortical_NOG_NeuronCount: CCTE's Neurite Outgrowth Assay in rat cortical cells for Neuron Count, Mundy Lab (AID 2284236; active = hit-call score of the fitted dose curve at least 0.9, where 1 is the maximum;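 also: neurons counted by imaging betaIII-tubulin and Hoechst stained cortical cells; cells exposed to compound for about 48 hours before fixation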)
Method in brief: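 Read-out: neuron number by high-content imaging of betaIII-tubulin (Alexa Fluor-488) and Hoechst-labelled rat primary cortical cells.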

[8] = CCTE_Mundy_HCI_Cortical_NOG_BPCount: CCTE's Neurite Outgrowth Assay in rat cortical cells for Branch Point Count, Mundy Lab (AID 2284237)
Method in brief: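 Measured 50.33 h after dosing, this morphology endpoint uses rat primary cortical cultures labelled for betaIII-tubulin. Branch points are quantified by high-content imaging, with DMSO as negative control and baseline.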

[9] = CCTE_Mundy_HCI_hNP1_Casp3_7: CCTE's Caspase-Glo 3/7 Assay in human neuroprogenitor cells for Apoptosis, Mundy Lab (AID 2284240)
Method in brief: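 Apoptosis is scored by activated caspase-3/7 luminescence in WA09-derived neural progenitor cells, measured 26.5 h after chemical dosing. Values represent gain of signal relative to DMSO vehicle.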

[10] = CCTE_Mundy_HCI_hNP1_CellTiter: CCTE's Cell Titer-Glo 2 Assay in human neuroprogenitor cells for Viability, Mundy Lab (AID 2284241; active = hit-call score of the fitted dose curve at least 0.9, where 1 is the maximum)
Method in brief: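 Human neural progenitor cells (hNP1, WA09-derived) were plated on poly-L-ornithine/laminin and grown 40 to 44 hours at 37 °C, 5% CO2 before chemical addition. Twenty-four hours later, ATP was measured by CellTiter-Glo luminescence; loss of signal versus DMSO indicates reduced viability.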

[11] = CCTE_Mundy_HCI_Cortical_Synap_Neur_Matur_NeuronCount: CCTE's Synaptogenesis and Neurite Maturation Assay in rat cortical cells for Neuron Count, Mundy Lab (AID 2284242; active = hit-call score of the fitted dose curve at least 0.9, where 1 is the maximum)
Method in brief: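 Neuron counts come from automated high-content imaging of Hoechst nuclei and MAP2/synaptophysin immunostaining at DIV 12, with loss of signal judged against DMSO. Cultures of rat cortical cells had glial growth arrested by AraC at DIV 5; chemical exposure began DIV 7.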

[12] = IUF_NPC2c_oligodendrocyte_migration_120hr: Leibniz Research Institute for Environmental Medicine (IUF) 120-hour Neural Progenitor Cell Migration Assay for Oligodendrocyte Migration (NPC2c) (AID 2284297);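 also: O4-positive oligodendrocyte migration distance divided by radial glia migration distance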
Method in brief: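 Human fetal cortex-derived neural progenitor spheres (0.3 mm) were plated on poly-D-lysine/laminin in N2 differentiation medium and exposed to 7 concentrations for 120 h, with half-medium renewal at day 3. Oligodendrocyte migration distance was normalized to radial glia migration, relative to DMSO.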

[13] = IUF_NPC2a_radial_glia_migration_120hr: Leibniz Research Institute for Environmental Medicine (IUF) 120-hour Neural Progenitor Cell Migration Assay for Radial Glia Migration (NPC2a) (AID 2284298)
Method in brief: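 Single 0.3 mm primary human fetal-cortex (GW 16-19) NPC spheres were plated on poly-D-lysine/laminin in N2 differentiation medium and exposed from day 0 for 120 h, half-medium refreshed day 3. Migration distance came from Hoechst nuclei-density imaging, relative to DMSO.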

[14] = IUF_NPC2b_neuronal_migration_120hr: Leibniz Research Institute for Environmental Medicine (IUF) 120-hour Neural Progenitor Cell Migration Assay for Neuron Migration (NPC2b) (AID 2284300)
Method in brief: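 Primary human fetal cortex neural progenitor spheres (0.3 mm) plated on poly-D-lysine/laminin in N2 differentiation medium, exposed 120 h with half-medium refresh at day 3. TUBB3-stained neuron distance from sphere core, normalized to radial glia migration, versus DMSO.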

[15] = IUF_NPC3_neuronal_differentiation_120hr: Leibniz Research Institute for Environmental Medicine (IUF) 120-hour Neuronal Differentiation Assay (NPC3) (AID 2284301)
Method in brief: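 Value is percent TUBB3-positive neurons among Hoechst-stained nuclei in the migration area, scored by trained CNN after 120 h differentiation. Primary hNPC spheres on poly-D-lysine/laminin, N2 medium, continuous dosing from day 0, half-refeed day 3; DMSO reference.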

[16] = IUF_NPC4_neurite_length_120hr: Leibniz Research Institute for Environmental Medicine (IUF) 120-hour Neuronal Morphology Assay for Neurite Length (NPC4) (AID 2284302)
Method in brief: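 Neurite length, the mean in um across TUBB3-stained neurons, is derived by skeletonization of high-content images after 120 h differentiation. Compound exposure, 7 concentrations plus solvent control, ran from plating of hNPC spheres on poly-D-lysine/laminin, with medium half-replaced on day 3.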

[17] = IUF_NPC5_oligodendrocyte_differentiation_120hr: Leibniz Research Institute for Environmental Medicine (IUF) 120-hour Oligodendrocyte Differentiation Assay (NPC5) (AID 2284304; active = hit-call score of the fitted dose curve at least 0.9, where 1 is the maximum;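 also: primary human fetal neural progenitor spheres plated to migrate and differentiate; share of O4-positive cells among Hoechst nuclei found by CNN image analysis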)
Method in brief: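 Primary human fetal (GW 16-19) neural progenitor spheres (0.3 mm) plated on poly-D-lysine/laminin in N2 differentiation medium, exposed from day 0 for 120 h with half-medium refresh at day 3; O4-positive cells as percent of Hoechst nuclei, CNN-identified, versus DMSO.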

[18] = IUF_NPC4_neurite_area_120hr: Leibniz Research Institute for Environmental Medicine (IUF) 120-hour Neuronal Morphology Assay for Neurite Area (NPC4) (AID 2284305; active = hit-call score of the fitted dose curve at least 0.9, where 1 is the maximum)
Method in brief: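 Neurite area (pixels, nuclei excluded) of TUBB3-positive neurons from hNPC spheres differentiating 5 days under continuous exposure at 37 C, 5% CO2. High-content imaging; loss of signal versus DMSO control across 7 concentrations.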

[19] = IUF_NPC2-5_cytotoxicity_72hr: Cytotoxicity Assessment at 72 hours in the Leibniz Research Institute for Environmental Medicine (IUF) Neural Progenitor Cell Migration and Differentiation Assay for Cytotoxicity (NPC2-5) (AID 2284306; active = hit-call score of the fitted dose curve at least 0.9, where 1 is the maximum;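 also: LDH release into supernatant measured by resorufin fluorescence marking membrane damage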)
Method in brief: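 Membrane-integrity cytotoxicity at 72 h, read as LDH-driven resorufin fluorescence in supernatant. hNPC spheres from fetal cortex differentiate on coated plates in N2 medium, 37C, 5% CO2; seven serial compound concentrations plus solvent control (DMSO ≤0.1%).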

[20] = IUF_NPC2-5_cytotoxicity_120hr: Cytotoxicity Assessment at 120 hours in the Leibniz Research Institute for Environmental Medicine (IUF) Neural Progenitor Cell Migration and Differentiation Assay (NPC2-5) (AID 2284307; active = hit-call score of the fitted dose curve at least 0.9, where 1 is the maximum)
Method in brief: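 Human fetal neural progenitor spheres (0.3 mm, GW 16-19 cortex) were plated on poly-D-lysine/laminin in N2 differentiation medium and exposed for 120 h, with half-medium refresh at day 3. LDH release into supernatant was read by resorufin fluorescence.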

[21] = IUF_NPC2-5_cell_number_120hr: Cell Number Assessment at 120 hours in the Leibniz Research Institute for Environmental Medicine (IUF) Neural Progenitor Cell Migration and Differentiation Assay (NPC2-5) (AID 2284308);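 also: count of Hoechst-stained nuclei in migration zone around plated human neural progenitor spheres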
Method in brief: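 Primary human fetal neural progenitor spheres (GW 16-19, 0.3 mm) plated on poly-D-lysine/laminin in N2 differentiation medium, exposed from day 0 for 120 h with half-medium refresh at day 3; Hoechst-positive nuclei counted in migration area versus DMSO control.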

[22] = IUF_NPC2-5_viability_120hr: Viability Assessment at 120 hours in the Leibniz Research Institute for Environmental Medicine (IUF) Neural Progenitor Cell Migration and Differentiation Assay (NPC2-5) (AID 2284312)
Method in brief: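 Alamar blue resorufin fluorescence read after 5 days of differentiation, with compound present from day 0 and replenished at day 3. Primary hNPC spheres on laminin-coated plates, 37C; seven concentrations plus solvent control, fitted against DMSO.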

[23] = CCTE_Mundy_HCI_iCellGluta_NOG_NeuriteLength: CCTE's Neurite Outgrowth Assay in iCellGluta cells for Neurite Length, Mundy Lab (AID 2284318; active = hit-call score of the fitted dose curve at least 0.9, where 1 is the maximum)
Method in brief: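 Automated high-content imaging of betaIII-tubulin (Alexa Fluor-488) and Hoechst-stained cells gave neurite length, normalized to the DMSO baseline.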

[24] = IUF_NPC1_cytotoxicity_72hr: Cytotoxicity Assessment at 72 hours in the Leibniz Research Institute for Environmental Medicine (IUF) Neural Progenitor Cell Proliferation Assay (NPC1) (AID 2284332; active = hit-call score of the fitted dose curve at least 0.9, where 1 is the maximum;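 also: rising LDH signal means more cytotoxicity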)
Method in brief: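 Cytotoxicity by LDH membrane-integrity assay on medium supernatants, fluorescence via resazurin reduction, after 3-day single exposure of primary hNPC spheres at 37C, pH 7.2-7.6 with growth factors. Fitted upward against baseline.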

[25] = CCTE_Mundy_HCI_iCellGluta_NOG_NeuriteCount: CCTE's Neurite Outgrowth Assay in iCellGluta cells for Neurite Count, Mundy Lab (AID 2284342; active = hit-call score of the fitted dose curve at least 0.9, where 1 is the maximum;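 also: chemical exposure about 48 hours starting 2 hours after plating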)

Measured: AC50

CCOP(=O)(Oc1cnc(C(C)(C)C)nc1)OC(C)C (stereo not given)
active: [23] 28.8 µM
inactive: [1] | [2] | [3] | [4] | [5] | [6] | [7] | [8] | [9] | [10] | [11] | [12] | [13] | [14] | [15] | [16] | [17] | [18] | [19] | [20] | [21] | [22] | [24] | [25]
